Reference: PubChem BioAssay (NCI)
This is part of a sample that, as a whole, favours compounds with a hit. Of some 79,000 tested, about 15% had one in any assay. Active and inactive are the calls of the source. Rule as the data show it: active = growth inhibition above about 70%; inactive = the rest. Where a SMILES comes first, the peptide text is derived from it. The star is where a group is joined. Cbz = O=C(OCc1ccccc1)*

Assay: NCI Yeast Anticancer Drug Screen. Data for the mlh1 rad18 strain (AID 175)
Details: S. cerevisiae mlh1 rad18 strain growth inhibition; at 50.0 µM; stronger effect = higher value
Summary of the method: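 Steps: expose repair-defective yeast to compound; measure growth; express inhibition against vehicle-treated controls.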

Row | SMILES | growth inhibition
1 | CCc1ccc(NC(=S)NC(=O)C(C)Oc2ccccc2)cc1 (stereo not given) | 8.9% (inactive)
2 | COc1ccc(NC(=O)CCC2=CC(=O)CC(c3ccccc3)O2)cc1 (stereo not given) | -5.05% (inactive)
3 | CCOc1c(N=Nc2ccccc2C)c(C)nn1C(N)=S | 23.1% (inactive)
4 | Cc1c([N+](=O)[O-])cc(C(C)(C)C)c(OC(=O)Nc2cccc(Cl)c2)c1[N+](=O)[O-] | 72.3% (active)
5 | CCOC(=O)c1cnc(=S)[nH]c1N | -43.5% (inactive)
6 | COc1ccc(CC(N)C(=O)OCCCl)cc1 (stereo not given) | 12% (inactive)
7 | C=C(C)c1ccccc1S(=O)(=O)c1ccccc1C(C)(C)O | 9.1% (inactive)
8 | Cc1ccc(-n2cc(-c3ccc(Cl)cc3)c3c2N=CN2NC(c4cccs4)=NC32)cc1 (stereo not given) | -17.3% (inactive)
9 | O=C(/C=C(\C(=O)c1ccccc1)c1ccccc1)c1ccc(Cl)cc1 | -24.6% (inactive)
10 | O=c1cc(NCc2c(Cl)cccc2[N+](=O)[O-])[nH]c(=O)[nH]1 | -5.3% (inactive)
11 | CN(C)CCN(C)CC(C)(C)C(=O)/C=C/c1ccccc1 | -15.4% (inactive)
12 | c1nnc2c3c4c(sc3ncn12)CCCC4 | 4.55% (inactive)
13 | CCC(O)C(=O)O (stereo not given) | -27.4% (inactive)
14 | COc1cc(/C=N/NC(=O)Cc2cccc3ccccc23)ccc1O | 8.8% (inactive)
15 | Cc1cc2c(cc1C)NC(=O)C(NC(=O)c1ccc(Cl)cc1)C=N2 (stereo not given) | 2.95% (inactive)
16 | CCOC(=O)c1[nH]c(Cc2[nH]c(C(=O)OCC)c(CC)c2C)c(C)c1CC | 24.2% (inactive)
17 | O=C(NC(=O)c1c(F)cccc1F)Nc1cccc(C(F)(F)F)c1 | 10.7% (inactive)
18 | COc1ccc(C2CC(c3cc(C)ccc3O)=NC(N)=N2)cc1 (stereo not given) | 23.4% (inactive)
19 | CC(=O)Nc1cccc(/C=C/c2ccc([N+](=O)[O-])cc2)c1 | 89.2% (active)
20 | O=C1OCCC1=P(c1ccccc1)(c1ccccc1)c1ccccc1 | -4.85% (inactive)

Row | SMILES | growth inhibition
21 | O/N=C/c1nc2ccccc2s1 | 23.8% (inactive)
22 | Cc1ccc(S(=O)(=O)Nc2ccccc2-c2nc3c(Cl)ccc(Cl)c3c(=O)o2)cc1 | 10.7% (inactive)
23 | Cc1cccc(NC(=O)O/N=C(\Cl)C(C)C)c1 | -43.4% (inactive)
24 | CC(C)(C)C(=O)/C=C/c1ccc(Oc2ccccc2)cc1 | -20.8% (inactive)
25 | C=Cc1ccc(C)[n+](C[Si](C)(C)O[Si](C)(C)C)c1 | -20.7% (inactive)
26 | CCOC(=O)CCC(NC(=O)C(CCC(=O)O)NC(=O)OCc1ccccc1)C(=O)OCC (stereo not drawn) (Cbz-Glu-Glu(OEt)-OEt; configuration not given here) | 0.05% (inactive)
27 | COC(=O)C(=O)C1CCc2c(ccc3c2CCCC3)C1 (stereo not given) | 10.2% (inactive)
28 | CC(=O)OCCOCNC(=S)N/N=C/c1ccc([N+](=O)[O-])s1 | 12.6% (inactive)
29 | Nc1cccc2ncccc12 | -19.9% (inactive)
30 | COC(=O)C(C)NC(=O)C(C)NC(=O)c1cc(OC)c(OC)c(OC)c1 (stereo not given) | 15.8% (inactive)
31 | Clc1ccc(C2ON=C(c3ccccc3)N2C23CC4CC(CC(C4)C2)C3)cc1 (stereo not given) | -0.75% (inactive)
32 | O=C(CCc1n[nH]c(=S)o1)Nc1ccccc1 | 35.3% (inactive)
33 | CC(=O)c1cc(C(C)=O)c(CC(=O)C(=O)Nc2cccc(C)c2C)nc1CC(=O)C(=O)Nc1cccc(C)c1C | -18.5% (inactive)
34 | CCCCC(CC)C1OCCS1 (stereo not given) | -10% (inactive)
35 | CN1CCN(c2nc3c(c(=O)n(C)c(=O)n3C)n2C)CC1 | 6.2% (inactive)
36 | O=C1C(=O)N(c2cc(Cl)ccc2Cl)C(=O)C(=O)C1c1nc2ccccc2s1 | -19.4% (inactive)
37 | O=C1NC(c2ccccc2Cl)Nc2ccccc21 (stereo not given) | -27.1% (inactive)
38 | Nc1nc2c(c(=O)[nH]1)CN(CCCN1CCOCC1)CN2 | 0% (inactive)
39 | CCCCCCCCCCCCCCCCC(NC(C)=O)(C(=O)OCC)C(=O)OCC | 23.6% (inactive)
40 | Nc1ccc2c(c1)NCC2 | -16.6% (inactive)
